Data on 22 molecules can be found in PubChem BioAssay (NCI).

Test [1] in a line: NCI Yeast Anticancer Drug Screen. Data for the mec2-1 strain (AID 157). As to conditions: S. cerevisiae mec2-1 strain, at 50.0 µM, active compounds read high. The essentials:
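Growth inhibition is read against vehicle-treated controls after compound exposure of the mec2-1 yeast strain, which is defective in DNA damage repair or cell cycle control.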

Test [2] is described as follows: NCI Yeast Anticancer Drug Screen. Data for the sgs1 mgt1 strain (AID 161).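 Also: 0% = growth of cultures given vehicle only.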 The note with it: S. cerevisiae sgs1 mgt1 strain, at 50.0 µM, active compounds read high. The gist of the method: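 Yeast cells carrying a defined DNA-repair defect were exposed to test compounds. Growth inhibition was measured relative to vehicle-treated controls.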
The nature of test [3]: NCI Yeast Anticancer Drug Screen. Data for the cln2 rad14 strain (AID 165).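 Also: 0% = growth equal to vehicle treated cultures.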 The note with it: S. cerevisiae cln2 rad14 strain, at 50.0 µM, active compounds read high. The gist of the method: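 Growth inhibition, relative to vehicle-treated controls, is the read-out. The test organism is a yeast strain with defined genetic alterations, cln2 rad14.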
Test [4] can be described thus: NCI Yeast Anticancer Drug Screen. Data for the bub3 strain (AID 167). As to conditions: S. cerevisiae bub3 mutant strain, at 50.0 µM, active compounds read high. The essentials: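 Screening used yeast with an engineered genetic alteration affecting cell cycle control. Compound-exposed cultures were compared with vehicle cultures, and reduced growth was taken as inhibition.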

A short description of test [5]: NCI Yeast Anticancer Drug Screen. Data for the mlh1 rad18 strain (AID 175). As to conditions: S. cerevisiae mlh1 rad18 strain growth inhibition; at 50.0 µM; active compounds read high. The gist of the method:
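Cells of a genetically altered yeast strain, deficient in DNA damage repair, were treated with compound. Their growth was then compared with that of vehicle-treated cultures to give inhibition.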

Compounds without any hit were thinned out: in the full panel of roughly 79,000, 15% have a hit. Values without a mark were called inactive. Calls of active or inactive are those of the source. Rule as the data show it: active = growth inhibition above about 70%; inactive = the rest. *1 amine or outer side, *2 acyl side, *3 side chain or, on linkers, in order; H or OH if unused. Where a SMILES comes first, the peptide text is derived from it. Bridges are numbered along the chain shown (N, C = ends). Roman numbers before positions name the chains, in order. [ ]: non-standard residue; d: D form. Actinocin(1to9) = Cc1c2oc3c(C)ccc(C(=O)[*:2])c3nc-2c(C(=O)[*:1])c(N)c1=O; NMeV = CN[CH](C(=O)O)C(C)C; Sar = CNCC(=O)O

For `OC1NC2CC3NC(O)C(O)NC3CC2NC1O` (stereo not drawn), the growth inhibition is -4.25% in test [1]; 12.7% in test [2]; 22.9% in test [3]; 16.1% in test [4]; 11.4% in test [5].

On to `CCC(C)C1NC(=O)C(NC(=O)c2c3nc4c(C(=O)NC5C(=O)NC(C(C)C)C(=O)N6CCCC6C(=O)N(C)CC(=O)N(C)C(C(C)C)C(=O)OC5C)ccc(C)c4oc-3c(C)c(=O)c2N)C(C)OC(=O)C(C(C)C)N(C)C(=O)CN(C)C(=O)C2CCCN2C1=O` (stereo not drawn) (I: TIP[Sar][NMeV] / II: TVP[Sar][NMeV]; ester I:1-I:C, II:1-II:C; linker I:N-II:N via Actinocin(1to9); configuration not given here), for which the growth inhibition is 92.2% (active) in test [1]; 91.2% (active) in test [2]; 88.3% (active) in test [3]; 89.8% (active) in test [4]; 85.7% (active) in test [5].

`CN(N=O)C(=O)ON1C(=O)CCC1=O`: the growth inhibition in test [1] was 7.55%; in test [2], 11.3%; in test [3], 12.4%; in test [4], 18.8%; in test [5] it was 8.75%.

For `CCCCCCCC(N)CC(=O)O` (stereo not drawn), the growth inhibition in test [1] was -44.2%; in test [2], -15.8%; in test [3], -0.7%; in test [4], -36.6%; in test [5], -8.05%.

Turning to `O=C(COc1ccc(Cl)c(Cl)c1)Nc1ccc[n+](Cc2ccc(S(=O)(=O)F)c(Cl)c2)c1`, the growth inhibition in test [1] is 94.3% (active); in test [2] it was 98.3% (active); in test [3], 95.8% (active); in test [4] it was 94.8% (active); in test [5] it was 99.5% (active).

On to `CN1CCC(O)(c2ccccc2)C(C(O)c2ccccc2)C1` (stereo not drawn), for which the growth inhibition in test [1] is -21.7%; in test [2] it was 17.9%; in test [3], -8.55%; in test [4] it was -23.9%; in test [5] it was -20.6%.

As for `C[C@]12CCc3nonc3C1CC[C@@H]1C2CC[C@@]2(C)C1CC[C@@H]2O` (stereo partly drawn), the growth inhibition is -0.65% in test [1], -53.1% in test [3], -7.55% in test [4] and -2.1% in test [5].

For `O=S1(F)=NP(N2CC2)(N2CC2)=NP(N2CC2)(N2CC2)=N1` (stereo not drawn), the growth inhibition was -3.15% in test [1]; -9.7% in test [2]; 6.6% in test [3]; -19.6% in test [4]; -39.9% in test [5].

With `Cc1ccc(C)c(NP(=O)(Nc2cc(C)ccc2C)N(CCCl)CCCl)c1`, the growth inhibition was -4.4% in test [1], 30.2% in test [2], 8.1% in test [3] and -8.55% in test [5].

With `COc1cc2c(cc1OC)C13CCN4CC5=CCOC6CC(=O)N2C1C6C5CC43O` (stereo not drawn), the growth inhibition in test [1] is -30.9%; in test [2], -8.05%; in test [3], 8.55%; in test [4] it was -4.2%; in test [5] it was -47.4%.

On to `C1CCN2CC3CONC3C2C1` (stereo not drawn), for which the growth inhibition in test [1] was -7.5%; in test [2], 2.05%; in test [3], 13.7%; in test [4], -6.2%; in test [5], -3.05%.

Turning to `C(=C\c1cccs1)/CN1CCC2CCC(C2)C1` (stereo not drawn), the growth inhibition was -4.15% in test [1]; 2.1% in test [2]; -17.1% in test [3]; 6.35% in test [4]; -10.8% in test [5].

As for `C[N+](C)(C)CC1CCCC/C1=N\O` (stereo not drawn), the growth inhibition in test [1] was 0.3%; in test [2], 9.75%; in test [3], 39%; in test [4] it was 8.6%; in test [5], 39.3%.

As to `Cc1ccccc1C(=O)[O][Pb]([CH3])([CH3])[CH3]`, the growth inhibition was -48% in test [1]; -6.5% in test [2]; -27.9% in test [3]; 0% in test [4]; 7% in test [5].

Regarding `CC(C)CC(NC(=O)CF)C(=O)O` (stereo not drawn), the growth inhibition in test [2] was -4.7%; in test [3], 1.4%; in test [4] it was 4.05%; in test [5], -3.05%.

Consider `NC(Cc1ccc(O)c(O)c1)c1ccccc1` (stereo not drawn), for which the growth inhibition was 4.2% in test [1]; -2.55% in test [2]; -25.8% in test [3]; -7.75% in test [4]; -22.6% in test [5].

As for `CCC(Br)C(=O)OCCCl` (stereo not drawn), the growth inhibition in test [1] was 13.7%; in test [2], 7.7%; in test [3], -4.75%; in test [4], 15.5%; in test [5] it was 3.6%.

On to `CCNC1CCCCC1`, for which the growth inhibition in test [1] is -5.45%; in test [2], -14.2%; in test [3], 29.1%; in test [4], -19.1%; in test [5], 20.1%.

On to `O=C(CN1C(=O)c2ccccc2C1=O)OCCNCCCl`, for which the growth inhibition in test [1] was 96.5% (active); in test [2] it was 98.1% (active); in test [3] it was 95.9% (active); in test [4], 97.4% (active); in test [5], 98.5% (active).

Consider `OC(c1ccccc1)C(Cl)(Cl)Cl` (stereo not drawn), for which the growth inhibition is -10.8% in test [1]; 13.7% in test [2]; -42.1% in test [3]; -14.1% in test [4]; 3.55% in test [5].

On to `CN1C2CCC1C(Br)C(=O)C2` (stereo not drawn), for which, in test [5], the growth inhibition was -51.2%.

Consider `CO[C@H]1C[C@H](O[C@H]2CC[C@@]3(C)[C@H](CC[C@@H]4[C@@H]3CC[C@]3(C)[C@@H](C5=CC(=O)OC5)CC[C@]43O)C2)O[C@H](C)[C@H]1O`, for which the growth inhibition in test [1] is 5.95%; in test [2] it was 17.8%; in test [3], 23.1%; in test [4], 14.6%; in test [5], -49%.
